Experimental data published in PubChem BioAssay (NCATS).
Records with an inconclusive call do not appear. Active and inactive are the calls of the source. The call rests on the fitted dose curve; in most records, active means well fitted curve in the direction sought with a large enough effect; inconclusive means small, poorly fitted or top-dose-only effect, or another doubt; inactive means no such curve, though single readings can be large; an effect the other way counts as inactive or inconclusive.

Legend:
CRL-7250 = normal cell line; experiment: Cytotoxic Profiling of Annotated Libraries Using Quantitative High-Throughput Screening (AID 1296008); settings: Five cell lines viability, CellTiter-Glo ATP luminescence, 48-72 h; max response: hits give low values; further: nearly all actives have a fitted effect of over 60% in size; further: potency means the concentration at half of the fitted maximal effect; on max response: on the % scale 0 is the no-effect control and ±100 the full control effect
Method in brief: (§1)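 Compounds were pin-transferred onto cells and incubated 48 or 72 hr at 37 degree Celsius, 95% humidity. CellTiter-Glo was added, plates sat 10 min at room temperature, then ATP-coupled luminescence was imaged as the viability read-out.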

HEK293 = experiment: as above; settings: Five cell lines viability, CellTiter-Glo ATP luminescence, 48-72 h; max response: hits give low values
Method in brief: as §1

HaCat [1] = experiment: as above; settings: Five cell lines viability, CellTiter-Glo ATP luminescence, 48-72 h; max response: hits give low values
Method in brief: as §1

NIH3T3 [2] = experiment: as above; settings: Five cell lines viability, CellTiter-Glo ATP luminescence, 48-72 h; max response: hits give low values
Method in brief: as §1

C33A = experiment: Primary qHTS to identify gynecologic anti-cancer compounds using libraries of approved drugs and bioactive compounds (AID 1345084); settings: Gynecologic cancer cell panel viability, ATPlite luminescence, 48 h; series mostly up to 57.5 µM; further: nearly all actives have a fitted effect of over 55% in size; further: potency means the concentration at half of the fitted maximal effect
Method in brief: (§2)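 48 h compound exposure at 37 C, 5% CO2; five-point qHTS. ATPlite luminescence readout of cell ATP.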

CAOV3 = experiment: as above; settings: Gynecologic cancer cell panel viability, ATPlite luminescence, 48 h; series mostly up to 57.5 µM
Method in brief: as §2

CASKI = experiment: as above; settings: Gynecologic cancer cell panel viability, ATPlite luminescence, 48 h; series mostly up to 57.5 µM
Method in brief: as §2

Es-2 = experiment: as above; settings: Gynecologic cancer cell panel viability, ATPlite luminescence, 48 h; series mostly up to 57.5 µM
Method in brief: as §2

HeLa = experiment: as above; settings: Gynecologic cancer cell panel viability, ATPlite luminescence, 48 h; series mostly up to 57.5 µM
Method in brief: as §2

Hek293T = experiment: as above; settings: Gynecologic cancer cell panel viability, ATPlite luminescence, 48 h, control line for the selectivity index; series mostly up to 57.5 µM
Method in brief: as §2

JEG-3 = experiment: as above; settings: Gynecologic cancer cell panel viability, ATPlite luminescence, 48 h; series mostly up to 57.5 µM
Method in brief: as §2

OV90 = experiment: as above; settings: Gynecologic cancer cell panel viability, ATPlite luminescence, 48 h; series mostly up to 57.5 µM
Method in brief: as §2

PA-1 = experiment: as above; settings: Gynecologic cancer cell panel viability, ATPlite luminescence, 48 h; series mostly up to 57.5 µM
Method in brief: as §2

SKOV3 = experiment: as above; settings: Gynecologic cancer cell panel viability, ATPlite luminescence, 48 h; series mostly up to 57.5 µM
Method in brief: as §2

HACAT [3] = experiment: qHTS assay to identify novel small-molecules to repurpose for Merkel cell carcinoma treatment (AID 1296009); settings: MCC and control cell lines, CellTiter-Glo viability, 72 h; at 44.8 µM (top of the series) unless noted; further: nearly all actives have a fitted effect of over 60% in size
Method in brief: (§3)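 qHTS format: cells treated with library compounds in DMSO across 8 (NPC) or 11 (MIPE) concentrations. Readout after 72 hr at 37 degree celsius was CellTiter-Glo luminescence.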

NIH3T3 [4] = experiment: as above; settings: MCC and control cell lines, CellTiter-Glo viability, 72 h; series mostly up to 44.8 µM
Method in brief: as §3

C1=C/COCc2cc(ccc2OCCN2CCCC2)Nc2nccc(n2)-c2cccc(c2)COC/1
active: Potency (CRL-7250) 6510 nM | Potency (HEK293) 2060 nM | Potency (HaCat [1]) 5800 nM | Potency (NIH3T3 [2]) 4110 nM | Potency (C33A) 11200 nM | Potency (CAOV3) 11200 nM | Potency (CASKI) 3550 nM | Potency (Es-2) 14100 nM | Potency (HeLa) 3980 nM | Potency (Hek293T) 7940 nM | Potency (JEG-3) 11200 nM | Potency (OV90) 17800 nM | Potency (PA-1) 2820 nM | Potency (SKOV3) 8910 nM

CNc1cc2[nH]c(=O)n(-c3ccc(NC(=O)NS(=O)(=O)c4ccc(Cl)s4)cc3)c(=O)c2cc1F
inactive: outcome (CRL-7250) | max response (HEK293) -0.0272% | outcome (HaCat [1]) | max response (NIH3T3 [2]) 2.24% | outcome (HACAT [3]) | Potency (C33A) | Potency (CAOV3) | Potency (CASKI) | Potency (Es-2) | Potency (HeLa) | Potency (Hek293T) | Potency (JEG-3) | Potency (OV90) | Potency (PA-1) | Potency (SKOV3)

N#Cc1cc(-c2ccnc(Nc3ccc(N4CCOCC4)cc3)n2)ccc1OC1CCOCC1
inactive: outcome (HaCat [1]) | outcome (HACAT [3]) | Potency (C33A) | Potency (CASKI) | Potency (Es-2) | Potency (HeLa) | Potency (Hek293T) | Potency (JEG-3) | Potency (OV90)
active: Potency (CRL-7250) 4110 nM | Potency (HEK293) 7310 nM | Potency (NIH3T3 [2]) 11600 nM

CC(=O)O[C@@H]1C[C@@]23C[C@@]24CC[C@H](O[C@@H]2OC[C@H](O)[C@H](O)[C@H]2O)C(C)(C)[C@@H]4CC[C@H]3[C@]2(C)[C@@H](O)C34O[C@H](C[C@@H](C)[C@@H]3[C@@]12C)[C@@H](C(C)(C)O)O4
inactive: max response (CRL-7250) 4.08% | max response (HEK293) -6.78% | outcome (HaCat [1]) | max response (NIH3T3 [2]) 2.71% | outcome (HACAT [3]) | Potency (C33A) | Potency (CAOV3) | Potency (CASKI) | Potency (Es-2) | Potency (HeLa) | Potency (Hek293T) | Potency (JEG-3) | Potency (OV90) | Potency (PA-1) | Potency (SKOV3)

O=c1cc(NCCCN[C@@H]2CCOc3c(Br)cc(Br)cc32)[nH]c2ccsc12
inactive: max response (CRL-7250) 1.96% | max response (HaCat [1]) -8.13% | max response (NIH3T3 [2]) 2.02% | Potency (C33A) | Potency (CAOV3) | Potency (CASKI) | Potency (Es-2) | Potency (HeLa) | Potency (JEG-3) | Potency (OV90) | Potency (PA-1) | Potency (SKOV3)
active: Potency (HEK293) 5800 nM

Cc1nc2ccc(CN(C)c3ccc(C(=O)NC(CCC(=O)O)C(=O)O)s3)cc2c(=O)[nH]1 (centres undefined)
inactive: outcome (CRL-7250) | Potency (C33A) | Potency (CAOV3) | Potency (CASKI) | Potency (Hek293T) | Potency (OV90)
active: Potency (HEK293) 41.1 nM | Potency (HaCat [1]) 10.3 nM | Potency (NIH3T3 [2]) 65.1 nM

N#Cc1ccnc(Nc2cc(C3CCN(C4COC4)CC3)cc(N3CCC(F)(F)C3)n2)c1
active: Potency (CRL-7250) 11700 nM | Potency (HEK293) 8310 nM | Potency (HaCat [1]) 23400 nM | Potency (NIH3T3 [2]) 20900 nM

CC(=O)OC(C)(C)/C=C/C(=O)[C@](C)(O)[C@H]1C(O)C[C@@]2(C)[C@@H]3CC=C4[C@@H](C=C(O[C@@H]5O[C@H](CO)[C@@H](O)[C@H](O)[C@H]5O)C(=O)C4(C)C)[C@]3(C)C(=O)C[C@]12C (some centres undefined)
inactive: outcome (CRL-7250) | max response (HEK293) -18.4% | outcome (HaCat [1]) | outcome (NIH3T3 [2]) | outcome (HACAT [3]) inactive [at 17.4 µM] | Potency (NIH3T3 [4]) | Potency (C33A) | Potency (CASKI) | Potency (Es-2) | Potency (HeLa) | Potency (Hek293T) | Potency (JEG-3) | Potency (OV90) | Potency (PA-1)

CC(=O)C1=C(O)C=C2Oc3c(C(C)=O)c(O)c(C)c(O)c3[C@]2(C)C1=O
inactive: outcome (CRL-7250) | max response (HEK293) 0.521% | outcome (HaCat [1]) | outcome (NIH3T3 [2]) | outcome (HACAT [3]) | Potency (NIH3T3 [4]) | Potency (C33A) | Potency (CAOV3) | Potency (CASKI) | Potency (Es-2) | Potency (HeLa) | Potency (Hek293T) | Potency (JEG-3) | Potency (OV90) | Potency (PA-1) | Potency (SKOV3)

CCOC(=O)c1cnc2ccc(-c3cncc(NS(=O)(=O)c4ccccc4)c3)cn12
active: Potency (CRL-7250) 4110 nM | Potency (HEK293) 1030 nM | Potency (HaCat [1]) 1460 nM | Potency (NIH3T3 [2]) 1160 nM | Potency (CASKI) 2000 nM | Potency (Es-2) 3160 nM | Potency (HeLa) 1580 nM | Potency (Hek293T) 1780 nM | Potency (JEG-3) 7080 nM | Potency (OV90) 11200 nM | Potency (PA-1) 1780 nM | Potency (SKOV3) 31600 nM

CC(C)NCCCn1c(Sc2cc3c(cc2I)OCO3)nc2c(N)ncnc21
inactive: Potency (HeLa)
active: Potency (CRL-7250) 411 nM | Potency (HEK293) 184 nM | Potency (HaCat [1]) 231 nM | Potency (NIH3T3 [2]) 291 nM | Potency (C33A) 1580 nM | Potency (CAOV3) 1580 nM | Potency (OV90) 398 nM | Potency (SKOV3) 2000 nM

CC[C@@H](C)Nc1cc(C(=O)NC2CC3CCC(C2)N3c2ccc(C(=O)C3CC3)cn2)c(C)cc1C(N)=O (some centres undefined)
active: Potency (CRL-7250) 259 nM | Potency (HEK293) 130 nM | Potency (HaCat [1]) 184 nM | Potency (NIH3T3 [2]) 206 nM | Potency (OV90) 316 nM | Potency (PA-1) 355 nM

CCc1cc(C(N)=O)ccc1-n1nc(C(C)C)c2c(-n3cnc(-c4cnn(C)c4)c3)ccnc21
active: Potency (CRL-7250) 4110 nM | Potency (NIH3T3 [2]) 1300 nM
inactive: max response (HEK293) -117% | max response (HaCat [1]) -102% | Potency (CASKI) | Potency (Es-2) | Potency (HeLa) | Potency (JEG-3)

FC(F)(F)c1ccc(/C=C/c2nc(COc3ccc(CCCCn4ccnn4)cc3)co2)cc1
active: Potency (CRL-7250) 65.1 nM | Potency (HEK293) 29.1 nM
inactive: max response (HaCat [1]) -23.7% | max response (NIH3T3 [2]) -18.7% | Potency (CAOV3) | Potency (HeLa) | Potency (Hek293T)
